Results reported in PubChem BioAssay (Tox21).
Records with an inconclusive call do not appear. A call without a number means that no potency is given here. Activity calls are given as the source filed them. Calls come from the whole dose curve; as a rule, active = well fitted cell-killing curve with a large enough effect in the repeat runs; inconclusive = weak or mixed curves, or effect the other way; inactive = flat fitted curve, though single readings scatter.

Experiment: qHTS assay to identify small molecule that activate the aryl hydrocarbon receptor (AhR) signaling pathway - cell viability counter screen (AID 743086);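 note: HepG2 liver cells carrying the AhR DRE luciferase reporter; nearly all actives have a fitted effect of over 45% in size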
Details: HepG2-AhR-luc viability, CellTiter-Fluor, 24 h; series mostly up to 70.3 µM
Excerpt: U.S. Tox21 Program National Center for Advancing Translational Sciences [NCATS] NIH Chemical Genomics Center [NCGC] U.S. Environmental Protection Agency [EPA] National Institutes of Environmental Health Sciences [NIEHS] National Toxicology Program [NTP] U.S. Food and Drug Administration [FDA] Tox21 Assay overview: The Aryl hydrocarbon Receptor (AhR), a member of the family of basic helix-loop-helix transcription factors, is crucial to adaptive responses to environmental changes. AhR mediates cellular responses to environmental pollutants such as aromatic hydrocarbons through induction of phase I and II enzymes but also interacts with other nuclear receptor signaling pathways A cell based HepG2-AhR-luc assay (HG2L7.5c1 cell line, developed by Dr. Michael S. Denison, University of California at Davis) was used to assess the activation of AhR. HepG2 (human hepatocellular carcinoma) cells were stably transfected with an Ah receptor-responsive firefly luciferase reporter gene plasmid containing 20 dioxin responsive elements and luciferase reporter gene. Increased luciferase activity can be used to identify the compounds that induce AhR activation. The cytotoxicity of the compounds screened against the HepG2-AhR-luc cell line was tested in parallel by measuring the cell viability using CellTiter-Fluor assay in the same wells.
Tox21 Assay Protocol Summary: 4000 cells in 5 uL/well were dispensed into white wall/solid bottom 1536-well plates using a Multidrop Combi (Thermo Fisher Scientific Inc., Waltham, MA) dispenser. After the assay plates were incubated at 37C for 5 h, 23 nL of compound or DMSO vehicle was transferred to the assay plates by a pintool station (Kalypsys, San Diego, CA). The plates were incubated at 37C for 24 hr. For cell viability measurement, 1 ul/well of CellTiter-Fluor reagent (Promega, Madison, WI) was added into the assay plates using a Flying Reagent Dispenser (FRD) (Aurora Discovery, CA),and then the assay plates were incubated at 37C for 30 min. The fluorescence intensity in the plates was measured using a ViewLux plate reader (PerkinElmer, Shelton, CT), followed by the addition of 4 uL of ONE-Glo Luciferase Assay reagent (Promega) using an FRD (Aurora Discovery). After the assay plates were incubated at room temperature for 30 min, luminescence intensity was measured using a ViewLux plate reader (Perkin Elmer).

SMILES | Potency
COc1ccnc(CS(=O)c2nc3cc(OC(F)F)ccc3[nH]2)c1OC (stereo not given) | inactive
CCCCCC(C)N (stereo not given) | inactive
NC(=O)Cc1cccc2ccccc12 | inactive
O=C1c2ccccc2C(=O)c2cc(O)ccc21 | inactive
CCCCCCCCCCCCSC | inactive
CO[Si](C)(OC)c1ccccc1 | inactive
O=S(=O)(O)c1cccc(S(=O)(=O)O)c1 | inactive
CC(C)COC(=O)c1ccc(N)cc1 | inactive
CC[N+](C)(CC)CCOC(=O)C1c2ccccc2Oc2ccccc21 | inactive
CC(N)C12CC3CC(CC(C3)C1)C2 (stereo not given) | inactive
CCOC(=O)OC(C)OC1=C(C(=O)Nc2ccccn2)N(C)S(=O)(=O)c2ccccc21 (stereo not given) | inactive
COc1cccc(OC)c1C(=O)N[C@@H]1C(=O)N2[C@@H]1SC(C)(C)[C@@H]2C(=O)O | inactive
C[N+]1(C)CCCC(OC(=O)C(O)(c2ccccc2)c2ccccc2)C1 (stereo not given) | inactive
Cc1nc2ccc(CN(C)c3ccc(C(=O)N[C@@H](CCC(=O)O)C(=O)O)s3)cc2c(=O)[nH]1 | inactive
CCOC(=O)CCC(=O)OCC | inactive
CCCCCCCC1CCCC1=O (stereo not given) | inactive
CCCCOCCOC(=O)CCCCCCCCC(=O)OCCOCCCC | inactive
CC(C)(C)OC(=O)c1cccc(N)c1 | inactive
C[C@H]1C[C@H]2[C@@H]3CCC4=CC(=O)C=C[C@]4(C)[C@H]3C(=O)C[C@]2(C)[C@@]1(O)C(=O)CO | inactive
N[C@H](C(=O)O)[C@@H](O)c1ccc(O)c(O)c1 | inactive

SMILES | Potency
CC(CO)(CO)[N+](=O)[O-] | inactive
CC1=NN(c2cccc(S(=O)(=O)O)c2)C(=O)C1 | inactive
CC(C(=O)O)c1cccc(Oc2ccccc2)c1 (stereo not given) | inactive
O=C(c1ccccc1)C1(O)CCCCC1 | inactive
CC(C)(C#N)Nc1nc(Cl)nc(NC2CC2)n1 | inactive
COc1cc2c(cc1OC)-c1cc3ccc(OC)c(OC)c3c[n+]1CC2 | inactive
CC(=O)C1CCCCC1=O (stereo not given) | inactive
O=C(CO)[C@@H](O)[C@H](O)[C@H](O)CO | inactive
COCCOC[C@H](CC1(C(=O)NC2CCC(C(=O)O)CC2)CCCC1)C(=O)Oc1ccc2c(c1)CCC2 (stereo not given in full) | inactive
Cc1ccc(-c2ncc(Cl)cc2-c2ccc(S(C)(=O)=O)cc2)cn1 | inactive
C[N+](C)(C)CCCCCCCCCC[N+](C)(C)C | inactive
C=C(C)C(=O)OCC1CCCO1 (stereo not given) | inactive
[K+] | inactive
Nc1ccn([C@@H]2O[C@H](CO)[C@@H](O)[C@@H]2O)c(=O)n1 | inactive
CC(C)C[C@@H](N)C(=O)O | inactive
Cc1ccc(C(=O)c2ccccc2)cc1 | inactive
CCOC(=O)COc1cc(-n2ncc(C(F)(F)F)c(C)c2=O)c(F)cc1Cl | inactive
C1CCC2=NCCCN2CC1 | inactive
[Ca+2] | inactive
CN1[C@@H]2CC[C@H]1CC(OC(=O)C(O)c1ccccc1)C2 (stereo not given in full) | inactive
